NPC1 promoter act = activators of NPC1 promoter. Potency, µM (highest dose often 9.22 µM), actives largely listed as activators. AID 485313. 2.4% of 320,000 active. Huh7 NPC1 promoter luciferase reporter, 24 h; further: nearly all actives have a fitted effect of over 60% in size
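Stable NPC1-promoter luciferase Huh7 line; cpd (DMSO) 24 h, 37 °C, 5% CO2; Amplite luciferase reagent 10 min RT; luminescence readout. qHTS format.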
ELG1 genotox = inducers of genotoxicity in HEK293T ELG1-luciferase cells; HEK293T ELG1-luciferase reporter, luminescence, 16 h; Potency, µM (doses to about 46 µM), most hits filed as activators; 1.3% of 330,000 active; further: nearly all actives have a fitted effect of over 60% in size
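HEK293T cells expressing luciferase-tagged ELG1 were treated with compound or DMSO for 16 hr at 37°C. Luciferase activity was then read after 30 min with ONE-Glo at room temperature; rising signal flags genetic stress.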
Rab9 promoter act = activates the Rab9 promoter; Potency, µM (series often up to 9.22 µM), hits mostly activators; 2.8% of 320,000 active; AID 485297; Huh7 Rab9 promoter-luciferase reporter, luminescence, 24 h; further: nearly all actives have a fitted effect of over 60% in size
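Huh7 cells stably carrying a Rab9 promoter-luciferase reporter, 1500 cells per well in OP-MEM I with 10% FBS, treated with compound 24 hours at 37C. Luciferase activity read by luminescence after 10 minutes with Amplite reagent.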
SMN2 splice up = SMN2 splice variant enhancement; HEK293 SMN2-luciferase splicing reporter, luminescence, 30-36 h; Potency, µM (highest dose often 46.1 µM), most hits filed as activators; 2.8% of 210,000 active; further: nearly all actives have a fitted effect of over 55% in size
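HEK293 cells carry an SMN2 minigene-luciferase reporter in which exon 7 inclusion puts luciferase in frame. Cells were seeded at 2000 cells/well, attached for 10-12 hours, then exposed to compounds for 30-36 hours at 37C before ONE-Glo luminescence.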
FLuc counter = counter-screen for miR-21 project: firefly luciferase inhibitors or activators | 6.9% of 360,000 active | purified FLuc, Km substrates, luminescence inhibition | P08659 | AID 588342 | Potency, µM (doses to about 57.5 µM), most hits filed as inhibitors; further: nearly all actives have a fitted effect of over 55% in size
Target sequence (P08659 whole entry, looked up): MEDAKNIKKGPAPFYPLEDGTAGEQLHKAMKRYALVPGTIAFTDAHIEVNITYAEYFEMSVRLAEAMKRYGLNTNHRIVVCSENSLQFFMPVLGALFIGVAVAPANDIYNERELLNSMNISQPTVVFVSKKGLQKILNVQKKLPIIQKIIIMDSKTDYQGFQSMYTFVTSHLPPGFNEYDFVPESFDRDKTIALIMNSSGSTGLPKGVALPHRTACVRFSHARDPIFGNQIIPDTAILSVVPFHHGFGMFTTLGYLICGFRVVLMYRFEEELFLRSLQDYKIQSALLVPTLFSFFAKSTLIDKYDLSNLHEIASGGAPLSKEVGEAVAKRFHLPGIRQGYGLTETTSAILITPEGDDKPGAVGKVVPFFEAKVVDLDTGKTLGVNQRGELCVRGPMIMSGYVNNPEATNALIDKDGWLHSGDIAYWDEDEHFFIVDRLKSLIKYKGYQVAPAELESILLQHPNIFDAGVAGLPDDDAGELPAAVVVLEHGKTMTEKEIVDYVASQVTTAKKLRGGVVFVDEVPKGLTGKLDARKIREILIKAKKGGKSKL
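Purified P. pyralis luciferase, 10 nM final, with Km-level 10 uM D-luciferin and 10 uM ATP in 50 mM Tris acetate pH 7.5, 10 mM Mg acetate, 0.01% Tween-20, 0.05% BSA; 6-point qHTS titration about 60 µM downward; luminescence read.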
ELG1 DNA repair = inhibitors of ELG1-dependent DNA repair in HEK293T cells. HEK293T ELG1-luciferase reporter, luminescence, 16 h; DNA damage induced by 5-fluorouridine. Potency, µM (titrated, usually from 46.1 µM), most hits filed as inhibitors. 2.3% of 330,000 active; further: nearly all actives have a fitted effect of over 55% in size
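Cells (2,000 per well) received 5-fluorouridine plus test compound or DMSO and were incubated 16 hr at 37 °C, 5% CO2. Luciferase activity was read by luminescence 30 min after ONE-Glo addition; signal suppression marked inhibition of damage-induced ELG1 function.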
Large screens that a line does not name were inactive. In the library only some 9.4% were active in any assay of this set; here they are far more common. The call rests on the fitted dose curve; in most records, active means well fitted curve in the direction sought with a large enough effect; inconclusive means small, poorly fitted or top-dose-only effect, or another doubt; inactive means no such curve, though single readings can be large; an effect the other way counts as inactive or inconclusive.

CCCC(=O)c1ccc2c(c1)OCCO2	FLuc counter inconclusive, ELG1 DNA repair inconclusive
Cc1ccc(-c2nc(N/N=C/c3cccc([N+](=O)[O-])c3)c3ccccc3n2)cc1	NPC1 promoter act inconclusive, FLuc counter 0.54µM, ELG1 DNA repair inconclusive
O=C(CCNC(=O)c1ccc([N+](=O)[O-])cc1)Nc1ccc(Cl)c(S(=O)(=O)N2CCOCC2)c1	ELG1 DNA repair 18µM (no result: SMN2 splice up)
COc1ccccc1NC(=O)c1ccc(S(=O)(=O)N(C)c2ccccc2OC)cc1	ELG1 DNA repair inconclusive (no result: NPC1 promoter act, Rab9 promoter act, SMN2 splice up, FLuc counter)
CC(=O)Nc1sc2c(c1C(N)=O)CCCC2	none
O=C(Nc1ccc(-c2nc3cccnc3s2)cc1)C1CCCO1 (stereo not drawn)	NPC1 promoter act 0.13µM, ELG1 genotox inconclusive, Rab9 promoter act 0.1µM, SMN2 splice up 1.1µM, FLuc counter 0.6µM, ELG1 DNA repair inconclusive
CN(c1cccc(NC(=O)CN(c2ccc(Cl)c(Cl)c2)S(=O)(=O)c2ccccc2)c1)S(C)(=O)=O	FLuc counter inconclusive, ELG1 DNA repair 16.4µM
COc1ccc(NC(=O)CSc2nnc(CCC(=O)Nc3ccc(C)c(Cl)c3)n2C)cc1	none
O=C(Nc1ccc([N+](=O)[O-])cc1)C(=O)Nc1cccc(C(=O)O)c1	NPC1 promoter act inconclusive, ELG1 genotox inconclusive, Rab9 promoter act inconclusive, FLuc counter 0.019µM, ELG1 DNA repair inconclusive (no result: SMN2 splice up)
Cc1ccccc1CNC(=O)CCCn1c(=O)c2cccn2c2ccccc21	none (no result: NPC1 promoter act, ELG1 genotox, Rab9 promoter act, SMN2 splice up, ELG1 DNA repair)
CCOc1ccc(CNC(=O)c2ccc3c(c2)nc2n3CCCCC2)cc1	FLuc counter 12µM (no result: NPC1 promoter act, ELG1 genotox, Rab9 promoter act, SMN2 splice up, ELG1 DNA repair)
Cc1cc(C(=O)COC(=O)C(C)NC(N)=O)c(C)n1Cc1ccco1 (stereo not drawn)	FLuc counter 13µM, ELG1 DNA repair inconclusive
O=C(NC(=S)NNC(=O)c1ccco1)c1ccc(F)cc1	none (no result: SMN2 splice up)
Cc1ccc(C(=O)/C=C/c2ccccc2)o1	FLuc counter 2.4µM, ELG1 DNA repair inconclusive
CCOc1ccc(S(=O)(=O)NCc2cccn2Cc2cccc(C)c2)cc1	none (no result: NPC1 promoter act, ELG1 genotox, Rab9 promoter act, SMN2 splice up, ELG1 DNA repair)
COc1ccccc1N(C)S(=O)(=O)c1ccc(C(=O)Nc2ccncc2)cc1	ELG1 DNA repair 12µM (no result: SMN2 splice up)
CCCCC(=O)Nc1ccc(C(=O)c2ccccc2)cc1	FLuc counter inconclusive
O=C(Nc1ccc(Cl)cn1)c1ccc(COc2ccccc2Br)o1	Rab9 promoter act inconclusive, SMN2 splice up 13µM, FLuc counter inconclusive, ELG1 DNA repair inconclusive
Cc1nc(-c2cc(-c3nc(-c4ccc(C(F)(F)F)cc4)no3)no2)cs1	none (no result: SMN2 splice up)
CCCN1CCN(CC2=C(C(=O)OCC)C(c3ccc(Cl)cc3)NC(=O)N2)CC1 (stereo not drawn)	none (no result: NPC1 promoter act, ELG1 genotox, Rab9 promoter act, ELG1 DNA repair)
CC(C)CC(=O)N1CCN(c2ccc(NC(=O)c3ccco3)cc2)CC1	Rab9 promoter act 3.16µM (no result: SMN2 splice up)
Cn1c(-n2c(-c3ccco3)nc3ccccc3c2=O)nc2ccccc21	FLuc counter 21µM, ELG1 DNA repair inconclusive
Cc1nc2sc(C(N)=O)c(N)c2c(-c2ccc(Br)cc2)c1C(=O)Nc1ccc(Cl)cc1	none (no result: NPC1 promoter act, ELG1 genotox, Rab9 promoter act, ELG1 DNA repair)
COc1ccc(-c2oc3ncn4nc(-c5ccccc5Br)nc4c3c2-c2ccc(OC)cc2)cc1	none (no result: NPC1 promoter act, ELG1 genotox, Rab9 promoter act, ELG1 DNA repair)
COC(=O)c1c(-c2ccncc2)csc1NC(=O)c1ccoc1C	NPC1 promoter act 2.82µM, ELG1 genotox inconclusive, Rab9 promoter act 2µM, SMN2 splice up 11.2µM, FLuc counter 8.49µM, ELG1 DNA repair inconclusive
O=c1c2ccccc2n(Cc2ccccc2Cl)c(=O)n1CCc1ccccc1	none (no result: NPC1 promoter act, ELG1 genotox, Rab9 promoter act, ELG1 DNA repair)
Cc1cccc(C(=O)N2CCC(N3CCN(Cc4ccc(F)cc4)C(=O)C3=O)CC2)c1	none (no result: NPC1 promoter act, ELG1 genotox, Rab9 promoter act, SMN2 splice up, ELG1 DNA repair)
COc1cc(/C=N/Nc2ccc(Cl)c(C(=O)O)c2)ccc1OC(=O)c1cccs1	Rab9 promoter act inconclusive, FLuc counter 23.9µM, ELG1 DNA repair inconclusive
COC(=O)CCN1CCc2cc(N=Nc3ccc([N+](=O)[O-])cc3)ccc21	NPC1 promoter act 1.12µM, ELG1 genotox inconclusive, Rab9 promoter act 1.12µM, FLuc counter 0.675µM, ELG1 DNA repair inconclusive (no result: SMN2 splice up)
O=C(N/N=C/c1ccc[nH]1)c1cc(-c2ccc(Cl)cc2)nc2ccccc12	FLuc counter 12µM, ELG1 DNA repair inconclusive
Cc1ccc(-c2cc(C(=O)N3CCc4ccccc4C3)[nH]n2)cc1C	ELG1 DNA repair inconclusive (no result: SMN2 splice up)
